Screens as filed in PubChem BioAssay.
SENP7 inh – blocks the human protease SENP7 | recombinant SENP7, Z-RLRGG-aminoluciferin luminescence, 40 min | inhibition, % at 5 µM | 330,000 compounds, 1.5% hits | AID 434973;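 active means inhibition above about 50% at the single test dose, limit read from the data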
Target sequence (Q9BQF6 706-1050 limits assumed): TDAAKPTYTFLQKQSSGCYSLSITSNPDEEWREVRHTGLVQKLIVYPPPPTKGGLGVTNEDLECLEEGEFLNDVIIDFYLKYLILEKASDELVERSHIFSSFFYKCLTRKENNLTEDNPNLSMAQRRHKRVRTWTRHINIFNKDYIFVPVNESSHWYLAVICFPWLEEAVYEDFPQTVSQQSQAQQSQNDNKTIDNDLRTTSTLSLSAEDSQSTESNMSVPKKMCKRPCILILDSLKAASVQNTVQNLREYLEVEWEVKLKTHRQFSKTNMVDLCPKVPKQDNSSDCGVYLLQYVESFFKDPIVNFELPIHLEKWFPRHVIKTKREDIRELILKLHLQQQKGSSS
HSP90 refold inh – blocks HSP90-mediated luciferase refolding in reticulocyte lysate | Rabbit reticulocyte lysate, luciferase refolding luminescence, 3 h | inhibition, % at 5.6 µM | 290,000 compounds, 0.91% hits;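 active means inhibition above the screen-wide mean plus 3 SD, computed separately per campaign, cut at about 16% in these data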;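 further: inhibitors lower the luminescence because luciferase stays unfolded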
SENP8 block-1 – SENP8 protease inhibition; 330,000 compounds, 1.2% hits; inhibition, % at 10 µM; purified SENP8, Z-RLRGG-aminoluciferin cleavage, luminescence; Q96LD8; in the data active means inhibition above about 50%
Target sequence (Q96LD8 whole entry, looked up): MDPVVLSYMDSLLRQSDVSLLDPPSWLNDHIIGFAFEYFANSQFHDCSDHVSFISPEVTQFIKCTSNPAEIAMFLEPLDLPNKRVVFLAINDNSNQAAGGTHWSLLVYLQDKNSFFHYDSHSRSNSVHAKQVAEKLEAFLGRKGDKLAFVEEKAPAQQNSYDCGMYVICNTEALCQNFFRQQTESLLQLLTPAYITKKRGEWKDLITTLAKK
SENP8 block-2 – inhibitors of human SENP8 protease; recombinant SENP8, Nedd8 substrate fluorescence; 360,000 compounds, 0.64% hits; Q96LD8; inhibition, % at 20 µM; in the data active means inhibition mostly above about 40%, no sharp cut-off; inactive means mostly below about 27%
SENP6 inh – blocks the human protease SENP6; AID 2599; Recombinant SENP6 catalytic domain, aminoluciferin luminescence; 330,000 compounds, 1.8% hits; inhibition, % at 10 µM;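 active means inhibition above about 50% at the single tested dose, limit read from the data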
SENP8 conf – human SENP8 inhibition, confirmed | inhibition, % at 12.5 µM | 6,200 compounds, 40% hits | shares compounds with SENP7 inh | Recombinant SENP8, Z-RLRGG-aminoluciferin luminescence, 60 min | AID 488912;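 active means mean inhibition across replicates above about 50%, limit read from the data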
SENP6 conf – human SENP6 inhibition, confirmed. recombinant SENP6, Z-RLRGG-aminoluciferin luminescence. shares compounds with SENP7 inh. inhibition, % at 12.5 µM. 6,200 compounds, 58% hits
SENP7 confirm – human SENP7 inhibition, confirmed. 6,200 compounds, 69% hits. inhibition, % at 12.5 µM. shares compounds with SENP7 inh. recombinant SENP7, Z-RLRGG-aminoluciferin luminescence, 40 min. AID 488917
Casp3 select – selectivity test for SENP inhibitors: human caspase-3 inhibition. shares compounds with SENP7 inh. purified caspase-3, Z-DEVD-aminoluciferin luminescence, 60 min. inhibition, % at 12.5 µM. 6,200 compounds, 60% hits. AID 488918;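 active means mean inhibition above about 50%, limit read from the data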
SENP luc ctr – counter-screen for SENP inhibitors: luminescence interference; shares compounds with SENP7 inh; Pre-incubated SENP8/Z-RLRGG-aminoluciferin, luciferase luminescence interference; inhibition, % at 12.5 µM; 6,200 compounds, 39% hits;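 active means mean inhibition above about 50% when retested at one dose, limit read from the data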
Numbers stand for hits; - = inactive; . = no result shown. Compounds with a hit are over-represented: about 2.7% of the library has one in this group of screens.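 How the source made its calls, unless noted: active means mean inhibition above about 50% in the one-dose retest (limit read from the data); inactive means the rest.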

SMILES	SENP7 inh	HSP90 refold inh	SENP8 block-1	SENP8 block-2	SENP6 inh	SENP8 conf	SENP6 conf	SENP7 confirm	Casp3 select	SENP luc ctr
Nc1ccc(N(CCO)CCO)cc1	-	-	-	65.2	56.6	-	-	-	-	-
COC(=O)c1sc2nc(C)cc(C)c2c1N	-	-	-	-	-	.	.	.	.	.
Cc1ccc(-c2cc3onc(-c4ccccc4)c3c(=O)n2C)cc1	96	.	92	-	93	-	-	-	-	-
CC(C)(C)NCCCCOc1ccccc1F	84	-	-	-	-	-	-	-	-	-
CCC(c1nnnn1Cc1cccs1)N1CCN(C(=O)c2ccco2)CC1 (stereo not drawn)	-	-	-	-	-	.	.	.	.	.
CCCCCC(=O)Nc1ccc2oc(-c3cncc(Br)c3)nc2c1	100.9	-	-	-	-	-	-	-	-	-
COc1cc(CN(C)CC2CCCN(CCc3cccc(C(F)(F)F)c3)C2)ccc1O (stereo not drawn)	-	-	-	-	-	.	.	.	.	.
Cc1cc(O)c(C(C)C)cc1N=Cc1ccc(N(C)C)cc1	.	.	.	-	.	.	.	.	.	.
CCOc1ccc(N=C(C)C2=C(O)c3ccccc3C2=O)cc1	84	-	78	-	85	-	-	-	-	-
Cc1ccc(Nc2nc3ccccc3o2)cc1F	87	-	78	-	88	57	81	98	75	-
COc1ccc(Cn2c(C3CC3)nc3ccc(NC(C)=O)cc3c2=O)cc1	67	-	-	-	73	70	68	90	73	-
O=C(COC(=O)/C=C/c1ccccc1)NCCC1=CCCCC1	-	-	-	-	-	.	.	.	.	.
O=C(Nc1ccc(NC(=O)c2cccs2)c(Cl)c1)c1cccs1	53	-	-	-	63	-	51	80	-	-
O=C1CS/C(=N/N=C/c2ccc(OS(=O)(=O)c3ccccc3)cc2)N1	-	-	-	-	-	.	.	.	.	.
Cc1c(NC(=O)c2cccc(NC(=O)Cc3c(F)cccc3Cl)c2)c(=O)n(-c2ccccc2)n1C	-	.	-	-	-	.	.	.	.	.
O=C(O)c1ccccc1-c1ccccc1C(=O)Nc1ccc(-c2nc3cc(Cl)ccc3o2)cc1	-	-	-	-	-	.	.	.	.	.
O=C(Nc1ccc(OCc2ccccc2)cc1)c1cccs1	84	-	58	-	70	-	60	93	73	-
COc1ccc(NC(=S)N(CCO)Cc2cc3c(C)cc(C)cc3[nH]c2=O)cc1	-	-	-	-	89	-	-	-	-	-
Cc1nc(Cl)sc1C(=O)Nc1ccc(C(C)(C)C)cc1	61.8	-	60.1	-	-	70.8	64.3	84.4	51.1	-
CCc1cccc(NC(=O)c2cnn(-c3ccccc3)c2C)c1	85.2	-	82.9	-	89.7	-	86.8	97.6	81.4	81.0
Cc1cccc(NC(=O)c2ccc(F)c(S(=O)(=O)NCc3ccco3)c2)c1	-	-	-	-	51.9	-	-	63.3	-	51.0
CC(C)(C)c1ccc(C(=O)NC(=S)NCC2CCCO2)cc1 (stereo not drawn)	-	-	-	-	-	.	.	.	.	.
O=C(Nc1ccc(Br)cc1)c1cc2ccccn2n1	64	-	71	-	-	-	-	88	65	-
COc1cccc(NC(=O)c2cccc(C(=O)Nc3cccc(OC)c3)c2)c1	-	-	-	-	-	.	.	.	.	.
O=C(Nc1ccccc1)Nc1ccccc1Br	81	-	73	-	59	-	82	96	78	-
SMILES	SENP7 inh	HSP90 refold inh	SENP8 block-1	SENP8 block-2	SENP6 inh	SENP8 conf	SENP6 conf	SENP7 confirm	Casp3 select	SENP luc ctr
CCOc1ncccc1C(=O)OCC(=O)N1CCc2ccccc21	-	-	-	-	-	.	.	.	.	.
O=C(Nc1ccccc1Cl)C(=O)c1cn(CC(=O)N2CCOCC2)c2ccccc12	74	-	-	-	-	-	-	-	-	-
CCCCc1ccc(-c2ccc(C)cc2O)nc1	72	-	53	-	-	-	-	-	-	-
COC(=O)[C@@]12C[C@@H](CC(=O)N3CCOCC3)C(=O)N(Cc3cccc4ccccc34)C1=CCC(C)(C)C2	.	.	.	-	.	.	.	.	.	.
O=C1NC[C@H](Cc2ccccc2)N(CC2CCN(CCCCc3ccccc3)CC2)C1=O	.	.	.	-	.	.	.	.	.	.
COc1cc(OC)cc(C(=O)NC(C(=O)Nc2ccc3c(c2)OCCO3)C(C)C)c1 (stereo not drawn)	-	.	-	-	-	.	.	.	.	.
O=C(Nc1ccc(NC(=O)C2CC2)nc1)c1ccccn1	51.7	-	-	-	54.8	-	-	61.4	69.7	-
N#Cc1cnc2sc3ccccc3n2c1=N	79	-	93	-	94	95	96	100	97	94
COc1cc2sc3ccc(-c4ccc(N(C)C)nc4)cc3c(=O)c2cc1OC	56	.	74	.	79	-	-	-	-	-
Fc1cccc(Cl)c1CSc1nnc(CNc2ccccc2)o1	-	-	-	-	-	.	.	.	.	.
Cc1ccc(C(=O)N=c2sccn2C)cc1C	83.0	-	67.3	-	81.6	70.2	69.8	93.6	86.5	80.8
Cc1cc(C(=O)CSc2nnc(-c3ccc(F)cc3)o2)c(C)n1CC1COc2ccccc2O1 (stereo not drawn)	-	-	-	-	-	.	.	.	.	.
Clc1ccccc1-c1nc(-c2ccccc2)n[nH]1	74	-	53	-	74	-	57	85	62	66
COc1ccc(N/N=C(/N=Nc2nc(C)cc(=O)[nH]2)c2ccccc2)cc1	-	-	-	-	68.1	-	-	-	-	-
Cc1cc(C)c(C(=O)COC(=O)c2ccc(NC(=O)CC#N)cc2)cc1C	-	-	-	-	-	.	.	.	.	.
CC(C)COc1ccc(-c2nnc(-c3ccco3)o2)cc1	94.2	-	59.0	-	94.2	-	73.5	62.5	63.9	-
Cc1cc(C(=O)COC(=O)c2ccc(Cl)c(S(N)(=O)=O)c2)c(C)n1CC1CCCO1 (stereo not drawn)	-	.	-	-	-	.	.	.	.	.
CN(Cc1cn(-c2ccccc2)nc1-c1ccc(F)cc1)C(=O)CCC(=O)O	-	-	-	-	-	.	.	.	.	.
CCCCN1C2CCCC1CC(NC(=O)c1ccccc1Cl)C2 (stereo not drawn)	83	-	-	-	-	-	-	-	-	-
CCOC(=O)c1cc(-c2ccccc2)nn1CC1CC(c2cccc([N+](=O)[O-])c2)=NO1 (stereo not drawn)	-	.	-	-	-	.	.	.	.	.
Cc1cc(C(=O)CSc2nc(N)cc(=O)[nH]2)ccc1F	-	-	90	-	-	-	-	-	-	-
CCOc1ccc(C2CC(c3cccc(Cl)c3)n3nc(N)nc3N2)cc1 (stereo not drawn)	-	-	-	-	-	.	.	.	.	.
O=C(Nc1ccc(COc2ccccc2)cc1)Nc1cccc(C(=O)O)c1	92	-	93	-	97	-	100	-	60	-
COc1ccc(OCCSc2nc(N)cc(=O)[nH]2)cc1	-	-	-	-	-	.	.	.	.	.
